# Compound activity (PubChem)
# BAZ2B block: qHTS Assay for Inhibitors of BAZ2B | Bromodomain adjacent to zinc finger domain protein 2B (Homo sapiens), Q9UIF8 | AlphaScreen BAZ2B-H3K14Ac peptide displacement | Potency, µM (top dose mostly 114 µM), without a hit: at the top dose activity change, negative = inhibition, most hits filed as inhibitors | 360,000 compounds, 4.4% hits | AID 504333, 2011; note: % is set by controls: 0 for no effect and ±100 for the full control effect; nearly all actives have a fitted effect of over 60% in size
#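 Compounds, titrated to a top concentration of 110 uM, were incubated 30 min at room temperature with preformed BAZ2B/acetyl-K14 H3 peptide complex (50 nM each). Proximity signal was measured by AlphaScreen after 20 min with beads.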
# TDP1 block: qHTS Assay for Inhibitors of Tyrosyl-DNA Phosphodiesterase (TDP1) | 350,000 compounds, 0.28% hits | Potency, µM (series often up to 130 µM), for inactives: at the highest dose activity change, negative = inhibition, most hits filed as inhibitors | recombinant TDP1, AlphaScreen DNA substrate cleavage | AID 485290, 2010 | Tyrosyl-DNA phosphodiesterase 1 (Homo sapiens), Q9NUW8; note: % is set by controls: 0 for no effect and ±100 for the full control effect; nearly all actives have a fitted effect of over 40% in size
#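 Tdp1 1 nM final; 15 min RT w/ cpd; substrate 15 nM, 5 min; beads 10 ug/ml, 10 min; AlphaScreen read. Neg ctrl: no enzyme.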
# Sfp inh: qHTS Assay for Inhibitors of Bacillus subtilis Sfp phosphopantetheinyl transferase (PPTase) | 4'-phosphopantetheinyl transferase ffp (Bacillus subtilis), Q9F4F7 | Biochemical Sfp PPTase activity, qHTS | Potency, µM, without a hit: largest response in the series, negative = inhibition, hits mostly inhibitors | 310,000 compounds, 3.5% hits;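 note: the enzyme is Sfp with the accession as filed and its product quenches rhodamine fluorescence; 0% = enzyme reaction without inhibitor and -100% = no enzyme wells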
#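 With Hepes-Na pH 7.6 buffer containing 10 mM MgCl2, Sfp (15 nM) modified BHQ-2-YbbR (12.5 uM) using rhodamine-CoA (5 uM). Two reads 30 minutes apart at 525/598 nm yielded each well's rate.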
# HP1b chromo inh: HTS for Inhibitors of HP1-beta Chromodomain Interactions with Methylated Histone Tails. AlphaScreen HP1-beta / biotin-H3K9me3 peptide binding. Potency, µM (highest dose often 114 µM), for inactives: top-dose activity change, negative = inhibition, usual class: inhibitors. 390,000 compounds, 0.56% hits. AID 540317, 2011; note: nearly all actives have a fitted effect of over 70% in size
# Target sequence (P83916 whole entry, looked up): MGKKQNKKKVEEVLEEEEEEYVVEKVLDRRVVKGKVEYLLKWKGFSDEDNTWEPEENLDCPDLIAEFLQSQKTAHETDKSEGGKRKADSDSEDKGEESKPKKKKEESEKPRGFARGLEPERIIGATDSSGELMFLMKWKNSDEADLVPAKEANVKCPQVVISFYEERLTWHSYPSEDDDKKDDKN
#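 AlphaScreen: HP1-beta (50 nM) preformed 30 min with biotin-H3(1-18)K9me3 peptide (50 nM) in PBS pH 7.4, 0.01% Tween-20. Compound added for 30 min at RT, then streptavidin donor/nickel chelate acceptor beads (10 ug/mL) for 30 min.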
# G9a inh: qHTS Assay for Inhibitors of Histone Lysine Methyltransferase G9a; G9a H3K9 monomethylation, AlphaScreen, 2 h; Potency, µM (titrated, usually from 102 µM), without a hit: at the top dose activity, negative = inhibition, most hits filed as inhibitors; 350,000 compounds, 8.8% hits; note: % is set by controls: 0 for no effect and ±100 for the full control effect; nearly all actives have a fitted effect of over 75% in size
# Target sequence (Q96KQ7 913-1193 limits assumed): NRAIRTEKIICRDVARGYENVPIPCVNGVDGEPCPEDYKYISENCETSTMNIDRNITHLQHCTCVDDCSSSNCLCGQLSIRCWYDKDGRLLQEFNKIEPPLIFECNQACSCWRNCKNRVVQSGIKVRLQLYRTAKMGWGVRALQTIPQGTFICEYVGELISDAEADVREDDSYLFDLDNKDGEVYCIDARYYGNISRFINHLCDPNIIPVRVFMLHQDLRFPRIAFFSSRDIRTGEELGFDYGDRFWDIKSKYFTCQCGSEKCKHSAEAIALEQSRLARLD
#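 G9a (20 nM) preincubated 15 min RT with compounds, then 500 nM biotinylated H3K9 peptide and 20 uM SAM added; 2 h RT reaction. Monomethyl-H3K9 product detected by AlphaScreen with anti-H3K9me1 antibody, streptavidin donor and anti-rabbit IgG acceptor beads.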
# JMJD2A Tudor: qHTS Assay for Inhibitors of JMJD2A-Tudor Domain; Lysine-specific demethylase 4A (Homo sapiens), O75164; AlphaScreen JMJD2A-Tudor / H3K4me3 peptide binding; Potency, µM (top dose mostly 114 µM), for inactives: at the highest dose activity change, negative = inhibition, most hits filed as inhibitors; 390,000 compounds, 4.4% hits; note: % is set by controls: 0 for no effect and ±100 for the full control effect; nearly all actives have a fitted effect of over 50% in size
# Starred values were filed as active, the others as inactive; ? = inconclusive; . = not tested or not shown; [ ] = another dose, or the depositor's remark. Shown are actives, neighbours in structure and some others; about 12% of the full set was active somewhere. Calls come from the whole dose curve; as a rule, active = well fitted curve in the direction sought with a large enough effect; inconclusive = small, poorly fitted or top-dose-only effect, or another doubt; inactive = no such curve, though single readings can be large; an effect the other way counts as inactive or inconclusive. Potency is the fitted concentration of half-maximal effect.
SMILES,BAZ2B block,TDP1 block,Sfp inh,HP1b chromo inh,G9a inh,JMJD2A Tudor
O=C1CN(S(=O)(=O)c2ccc(Br)cc2)c2ccccc2N1,3%,.,10%,26%,-4%,-10%
CCCCNC(=S)N1CCN(C)CC1,40µM*,-12%,10µM*,45µM*,11µM*,11µM*
Cc1cccc(C(=O)Nc2cccc(NC(=O)c3ccccc3)c2)c1,?,2%,2%,11%,.,-17%
CN1CCN(c2nc(-c3ccc(N(C)C)cc3)nc3ccccc23)CC1,.,-8%[56.1 µM],50µM*,.,.,.
CCN1CCN(C(=O)c2ccc3c(c2)N(Cc2ccc(C)cc2)CCS3)CC1,-28%[57.1 µM],6%,6%,-6%[57 µM],79µM*,-36%
CCN(C(=O)CSC1=Nc2ccccc2C2CC=NN12)C1CCS(=O)(=O)C1 (centres undefined),5%,5%,-1%,2%,-26%,-19%
CCCCCn1nc(C(=O)OCc2nc(N)nc(Nc3ccccc3)n2)c2ccccc2c1=O,.,1%,.,5%,.,-29%
CCn1c2c(c(=O)n3ncc(C(=O)Nc4ccc(C(=O)OC)cc4)c13)CN(Cc1ccc(OC)cc1)CC2,-24%,1%,.,16%[57 µM],28µM*,?
Cc1ccc(C)c(-n2c(Cc3cccs3)n[nH]c2=S)c1,2%,3%,21%,22%,1.6µM*,10µM*
Cc1cc(Nc2ccc(N3CCC(C)CC3)cc2)n2ncnc2n1,56µM*,5%,-5%,1%,-50%[12.7 µM],?
CCc1ccc2[nH]c(C(=O)Nc3ccc(Br)c(C)n3)cc2c1,-20%,.,2%,36%,45µM*,-25%
CCOC(=O)CSc1nc2c(sc3ccccc32)c(=O)n1CCO,-20%,5%,.,-35%,2%[59 µM],56µM*
CC(C)NCCOCCOc1ccc(Cl)cc1Br,?,-4%,-8%,-18%,?,3.2µM*
CCCCCCCCCC(=O)NC(CN1CCOCC1)[C@H](O)c1ccccc1 (some centres undefined),.,-10%[56.1 µM],.,.,?,.
CC(=O)Nc1ccc(C2=NNC(=Nc3ccc(S(=O)(=O)N4CCOCC4)cc3)SC2)cc1,-22%,5%,14µM*,?,2.8µM*,-29%
COc1ccc2c3c(cccc13)C(=O)N(O)C2=O,-30%,-4%,-6%,20%,-49%[59 µM],-13%
Cc1ccc(NC(=O)Cc2nnc(SCC(=O)NC3=NCCS3)n2C)cc1,?,1%,-2%,20%,?,2%
O=S(=O)(NCc1ccccc1)c1cccc2cccnc12,-4%,8%,3%,38%,16%[12.7 µM],-4%
CCOC(=O)Cc1csc(NC(=O)c2cc(C)c(C)s2)n1,0%,-1%,.,25%,13%[12.7 µM],-11%
CCOC(=O)C1CCN(C(=O)c2[nH]c3ccc(OC)cc3c2C)CC1,-3%,.,7%,9%,-4%,-5%
CCOC(=O)c1c(-c2ccc(C)cc2)csc1NC(=O)CCN1CCOCC1,32µM*,-4%,?,?,10µM*,6.3µM*
Cc1cccc(C)c1OCc1nnc(NC(=O)CSc2ccc(Cl)cc2)s1,4%,4%,1%,32%,16%[59 µM],-9%
O=C(Nc1nnc(-c2ccccn2)o1)c1cccc(Br)c1,?,5%,17%,30%,-10%,?
Cc1[nH]c2ccccc2c1C1N2CC3(C)CN1CC(C)(C2)C3=O (centres undefined),1%,3%,.,11%,3%[59 µM],-14%
